Experimental findings from ChEMBL document CHEMBL1201862, “PubChem BioAssay data set” (2004) are described below.

Among all 400,000 compounds or so, about 2,100 (0.53%) were called active. Roughly 14% stayed inconclusive and do not appear here. The rule behind the calls is not given here. The sample as a whole holds a higher share of actives than the screen did.

The target of the assay is Ataxin-2 (Homo sapiens) (UniProt Q99700). Nature of the assay: qHTS for Inhibitors of ATXN expression. In kind it is functional.
Sequence of Ataxin-2 (Homo sapiens) (Q99700 whole entry): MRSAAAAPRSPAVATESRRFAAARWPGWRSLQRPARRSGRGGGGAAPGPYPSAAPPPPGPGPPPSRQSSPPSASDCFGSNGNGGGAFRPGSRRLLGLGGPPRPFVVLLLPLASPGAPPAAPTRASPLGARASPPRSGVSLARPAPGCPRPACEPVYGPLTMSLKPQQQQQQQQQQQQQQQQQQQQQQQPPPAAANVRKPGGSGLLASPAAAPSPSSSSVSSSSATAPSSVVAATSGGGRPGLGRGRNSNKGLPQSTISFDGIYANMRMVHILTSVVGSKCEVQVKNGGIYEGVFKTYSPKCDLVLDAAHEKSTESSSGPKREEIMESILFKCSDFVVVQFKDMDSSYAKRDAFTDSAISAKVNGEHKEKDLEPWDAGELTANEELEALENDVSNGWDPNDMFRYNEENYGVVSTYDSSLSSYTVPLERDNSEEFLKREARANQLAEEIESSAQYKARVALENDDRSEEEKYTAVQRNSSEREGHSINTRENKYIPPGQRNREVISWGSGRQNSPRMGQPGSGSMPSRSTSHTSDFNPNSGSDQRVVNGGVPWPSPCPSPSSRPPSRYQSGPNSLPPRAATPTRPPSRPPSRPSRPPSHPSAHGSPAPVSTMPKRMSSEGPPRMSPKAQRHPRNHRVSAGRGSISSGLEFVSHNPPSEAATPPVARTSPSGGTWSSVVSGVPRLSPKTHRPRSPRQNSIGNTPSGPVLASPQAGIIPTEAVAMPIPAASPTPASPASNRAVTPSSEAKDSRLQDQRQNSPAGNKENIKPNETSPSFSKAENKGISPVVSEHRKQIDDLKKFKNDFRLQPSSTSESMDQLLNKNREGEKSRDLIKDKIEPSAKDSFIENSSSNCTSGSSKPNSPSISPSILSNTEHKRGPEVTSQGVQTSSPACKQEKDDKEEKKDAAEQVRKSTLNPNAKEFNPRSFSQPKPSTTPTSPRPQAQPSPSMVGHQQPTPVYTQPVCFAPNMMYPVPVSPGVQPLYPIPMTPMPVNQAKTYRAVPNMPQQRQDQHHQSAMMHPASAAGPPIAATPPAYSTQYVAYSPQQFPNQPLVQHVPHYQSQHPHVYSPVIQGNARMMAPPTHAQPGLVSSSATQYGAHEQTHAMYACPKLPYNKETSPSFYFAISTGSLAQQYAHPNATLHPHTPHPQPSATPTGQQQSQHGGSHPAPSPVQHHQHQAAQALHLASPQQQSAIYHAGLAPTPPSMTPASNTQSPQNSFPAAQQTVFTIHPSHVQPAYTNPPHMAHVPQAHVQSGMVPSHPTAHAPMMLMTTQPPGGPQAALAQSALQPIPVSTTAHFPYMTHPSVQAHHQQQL
As to `CC1CCCCN1S(=O)(=O)c1ccc(C(=O)N(CCCN(C)C)c2nc3ccc(Br)cc3s2)cc1` (stereo not given), the Potency is 39.8 µM (active).

Turning to `Cc1cccc(NC(=O)CSc2cccc3cccnc23)c1`, the Potency is 44.7 µM (active).

As for `COc1ccc(/C=N/NC(=O)c2[nH]c3ccc(Cl)cc3c2-c2ccccc2)c(C(=O)O)c1OC`, the Potency entry is “inactive”.

Regarding `Cc1ccc(N=C(S)NCCc2c[nH]c3ccccc23)c(C)c1`, the Potency entry is “inactive”.

With `CC(=O)Oc1ccc(-c2cc3c(OC(C)=O)cc(OC(C)=O)cc3oc2=O)cc1`, the Potency entry is “inactive”.

Take `COc1cccc(-n2cnnc2S)c1`: the Potency entry was “inactive”.

`CCOC(=O)C1=C(C)N=c2s/c(=C/c3ccc(OCC(=O)O)cc3)c(=O)n2C1c1ccc(OC)cc1OC` (stereo not given): the Potency result was “inactive”.

With `Cc1cccn2c(=O)c3cc(C(=O)NCc4cccnc4)c(=N)n(CC4CCCO4)c3nc12` (stereo not given), the Potency entry was “inactive”.

Regarding `O=C(CSc1nc(O)c2ccccc2n1)Nc1ccc(N2CCOCC2)c(Cl)c1`, the Potency entry was “inactive”.

Consider `O=C(Oc1cc(=O)oc2c1c(=O)n1c3c(cccc23)CC1)c1ccccc1`, for which the Potency result is “inactive”.

Regarding `C=C1CC(COc2ccc3c(C)c(Cl)c(=O)oc3c2)(c2ccccc2)OC1=O` (stereo not given), the Potency was 9.47 µM (active).

`C/C(=N/NC(=O)c1sc(NS(=O)(=O)c2ccc(C)cc2)nc1C)c1sc(N)nc1C`: the Potency result was “inactive”.

Consider `COc1cc(CNCCN2CCOCC2)ccc1OCc1ccc(Cl)cc1Cl`, for which the Potency is 25.1 µM (active).

`Nc1nc(O)nc(O)c1N=Cc1ccccc1`: the Potency result was “inactive”.

On to `Cc1cccc(C)c1NC(=O)COC(=O)c1c2c(nc3ccccc13)/C(=C\c1ccc3c(c1)OCO3)CCC2`, for which the Potency result is “inactive”.

As to `CC(=O)N(C1=C(Cl)C(=O)c2ccccc2C1=O)C1CCCCC1`, the Potency entry is “inactive”.

`Cc1ccccc1CNc1ccc(C(CC(N)=O)NC(=O)c2ccc(Br)cc2)cc1[N+](=O)[O-]` (stereo not given): the Potency was 39.8 µM (active).

On to `C/C(=N\NC(=O)C1=NNC(=O)C1C)c1cccs1` (stereo not given), for which the Potency entry was “inactive”.

For the compound `O=C(NC(c1ccc(Cl)cc1)c1cccnc1)C1CCN(CCOc2ccc(Cl)cc2Cl)CC1` (stereo not given), the Potency is 39.8 µM (active).

As for `Cn1sc2ccccc2c1=O`, the Potency is 28.2 µM (active).

For `COC(=O)c1scc(C)c1S(=O)(=O)Nc1ccc(C)cc1`, the Potency entry is “inactive”.

On to `Cn1c(/C(C#N)=C(\O)c2ccc(Br)s2)nc2ccccc21`, for which the Potency result is “inactive”.

Consider `CC(C)N1CCc2c(sc(NC(=O)c3cc4cc([N+](=O)[O-])ccc4s3)c2C(N)=O)C1`, for which the Potency was 29.9 µM (active).

On to `N=C1SC(c2ccccc2)C(=O)N1c1ncc(Cc2ccccc2Cl)s1` (stereo not given), for which the Potency was 12.6 µM (active).

With `COc1ccc(C2=CC(c3cccc(C)c3)n3nnnc3N2)cc1` (stereo not given), the Potency entry is “inactive”.

On to `Cn1c(O)c(/C=N/NC(=O)c2cc3ccccc3cc2O)c2ccccc21`, for which the Potency result was “inactive”.

Consider `CCOCCC(=O)Nc1nnc(CCc2ccccc2)s1`, for which the Potency entry was “inactive”.

Turning to `CC(C)OCCCN(C)C1CCN(S(=O)(=O)c2ccc(-c3cc(C(F)(F)F)no3)s2)CC1`, the Potency entry is “inactive”.

`COC(=O)C(=C/C(C)=C/c1cccnc1)C(=O)OC`: the Potency is 22.4 µM (active).

With `CCOc1ccc(CCN2C(=O)C(=O)N([C@@H](CC(C)C)CN3CCC[C@H]3CN3C(=O)C(=O)NC[C@@H]3Cc3ccccc3)C[C@@H]2Cc2ccccc2)cc1`, the Potency was 25.1 µM (active).

On to `Cc1cccc(N2CC(C(=O)Nc3ccc(S(=O)(=O)Nc4nccs4)cc3)CC2=O)c1C` (stereo not given), for which the Potency result was “inactive”.

As to `Cc1ccc2c(CN(C)Cc3ccccc3)cc(=O)oc2c1C`, the Potency result is “inactive”.

`CCOc1ccc(CCN2C(=O)C(=O)N([C@@H](CC(C)C)CN3CCC[C@@H]3CN3C(=O)C(=O)NC[C@@H]3CC(C)C)C[C@@H]2Cc2ccccc2)cc1`: the Potency is 12.6 µM (active).

On to `Cc1cc(NC(=O)CCC(=O)N(CC(=O)NC2CCCC2)Cc2ccccc2Cl)no1`, for which the Potency entry is “inactive”.

For the compound `Fc1ccc(-n2cc(-c3ccccc3)c3c(S)ncnc32)cc1`, the Potency was 39.8 µM (active).

Take `c1ccc(-c2cn3nc(-c4ccccc4)c(-c4ccccc4)nc3n2)cc1`: the Potency result was “inactive”.

For `CCOc1cc(C2c3c(-c4ccc(Br)cc4)n[nH]c3C(=O)N2c2ccc(Cl)cc2)ccc1O` (stereo not given), the Potency was 28.2 µM (active).

Take `CNc1nc(NCC2CCCCC2)c2sccc2n1`: the Potency was 12.6 µM (active).

Consider `Cc1cc(C(=O)Nc2ccc(Cl)c(S(=O)(=O)N3CCOCC3)c2)c2ccccc2n1`, for which the Potency result was “inactive”.

Take `Cn1cc(CN2CCN(Cc3ccc4c(c3)OCO4)CC2)c(-c2ccccc2F)n1`: the Potency result is “inactive”.

As for `Cn1c2ccccc2c2cc(C(=O)NNC(=O)CCl)sc21`, the Potency was 15 µM (active).

`CCc1cc(=O)oc2cc(C)cc(O)c12`: the Potency result was “inactive”.

`COc1ccc(C(=O)/C=C/c2cn(CC(O)CN(CC(C)C)CC(C)C)c3ccccc23)cc1` (stereo not given): the Potency result was “inactive”.

Take `COc1ccc(/C=N/OCC(=O)N=Nc2c(O)[nH]c3ccc(Br)cc23)cc1`: the Potency result was “inactive”.

As for `C[C@H](NC(=O)c1[nH]cnc1C(=O)NCc1ccc(CNC(=O)OC(C)(C)C)cc1)C(=O)OCc1ccccc1`, the Potency was 25.1 µM (active).

Consider `CCOc1ccc2nc(NCCCNS(=O)(=O)c3ccccc3)c(C#N)cc2c1`, for which the Potency entry was “inactive”.

Take `CCCNC(=O)c1ccc(SCC(=O)N(CC)CC)c([N+](=O)[O-])c1`: the Potency result was “inactive”.

On to `N#Cc1c(-c2ccccc2)c(C#N)c2nc3ccccc3n2c1N`, for which the Potency entry is “inactive”.

Take `CC(C)C(Cl)=NOC(=O)Nc1ccc(S(N)(=O)=O)cc1`: the Potency is 21.2 µM (active).

As for `CN(C)S(=O)(=O)c1cccc(NC(=O)Cn2cc(C(F)(F)F)cc(Cl)c2=O)c1`, the Potency result was “inactive”.

Consider `CCc1ccc(-c2cc(C(F)(F)F)n3nc(C(=O)Nc4c(C)nn(Cc5ccccc5Cl)c4C)cc3n2)s1`, for which the Potency result was “inactive”.

On to `ClCc1nc2ccccc2n1Cc1ccccc1`, for which the Potency result was “inactive”.

On to `c1ccc(COc2ncnc3c2ncn3CCCNCC(c2ccccc2)c2ccccc2)cc1`, for which the Potency is 25.1 µM (active).

As to `CN(C)CCNC(=O)c1cccc(-c2cnc3c(NC=O)cc(-c4cccc(F)c4)cn23)c1`, the Potency is 31.6 µM (active).

On to `O=C1[C@@H](c2ccccc2)[C@@H](c2ccccc2)N1c1cccnc1`, for which the Potency was 25.1 µM (active).
